These results are taken from ChEMBL document CHEMBL1961873, “Compounds: GSK PKIS; Assays: Nanosyn kinase panel” (2012).

One may read the inhibition as the change of the read-out against control, counted positive when it falls.

Several values for one entry are separate records, joined by “and”; a condition that tells them apart may be missing. Equal values may be shown once.

The target of assay [1] is T1, Serine/threonine-protein kinase Nek9 (Homo sapiens) (UniProt Q8TD19).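 Note: each value is a mean percent inhibition of NEK9.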
T1 sequence (whole entry): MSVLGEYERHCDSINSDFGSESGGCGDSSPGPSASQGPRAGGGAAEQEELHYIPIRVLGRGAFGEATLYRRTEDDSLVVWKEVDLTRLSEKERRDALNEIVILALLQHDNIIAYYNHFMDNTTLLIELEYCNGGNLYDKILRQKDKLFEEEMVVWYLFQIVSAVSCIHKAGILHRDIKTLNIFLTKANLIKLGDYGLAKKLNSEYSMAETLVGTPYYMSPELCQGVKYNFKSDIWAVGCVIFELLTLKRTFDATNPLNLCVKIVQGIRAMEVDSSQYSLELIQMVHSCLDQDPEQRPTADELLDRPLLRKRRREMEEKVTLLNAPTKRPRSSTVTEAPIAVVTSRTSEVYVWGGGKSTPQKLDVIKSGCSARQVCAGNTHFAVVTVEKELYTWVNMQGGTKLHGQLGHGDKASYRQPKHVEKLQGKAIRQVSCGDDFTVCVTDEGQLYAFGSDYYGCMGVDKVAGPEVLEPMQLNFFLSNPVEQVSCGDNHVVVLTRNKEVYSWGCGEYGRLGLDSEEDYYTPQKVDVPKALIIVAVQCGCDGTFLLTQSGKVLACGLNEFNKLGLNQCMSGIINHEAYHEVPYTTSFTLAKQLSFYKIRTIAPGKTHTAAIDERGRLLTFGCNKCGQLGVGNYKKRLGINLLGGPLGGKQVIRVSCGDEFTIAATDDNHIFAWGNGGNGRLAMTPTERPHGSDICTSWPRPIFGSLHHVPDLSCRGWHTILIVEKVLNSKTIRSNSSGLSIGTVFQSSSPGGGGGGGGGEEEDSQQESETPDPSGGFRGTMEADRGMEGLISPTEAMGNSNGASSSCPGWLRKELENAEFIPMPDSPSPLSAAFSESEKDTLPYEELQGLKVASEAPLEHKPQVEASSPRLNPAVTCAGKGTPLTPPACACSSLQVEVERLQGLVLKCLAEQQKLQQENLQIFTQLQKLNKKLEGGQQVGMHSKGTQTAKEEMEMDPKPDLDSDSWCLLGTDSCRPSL
The conditions noted are these: at 1 µM.

The target in assay [2] is Serine/threonine-protein kinase PLK1 (Homo sapiens) (UniProt P53350). The conditions noted are these: at 0.1 µM.
Chain of Serine/threonine-protein kinase PLK1 (Homo sapiens) (P53350 whole entry): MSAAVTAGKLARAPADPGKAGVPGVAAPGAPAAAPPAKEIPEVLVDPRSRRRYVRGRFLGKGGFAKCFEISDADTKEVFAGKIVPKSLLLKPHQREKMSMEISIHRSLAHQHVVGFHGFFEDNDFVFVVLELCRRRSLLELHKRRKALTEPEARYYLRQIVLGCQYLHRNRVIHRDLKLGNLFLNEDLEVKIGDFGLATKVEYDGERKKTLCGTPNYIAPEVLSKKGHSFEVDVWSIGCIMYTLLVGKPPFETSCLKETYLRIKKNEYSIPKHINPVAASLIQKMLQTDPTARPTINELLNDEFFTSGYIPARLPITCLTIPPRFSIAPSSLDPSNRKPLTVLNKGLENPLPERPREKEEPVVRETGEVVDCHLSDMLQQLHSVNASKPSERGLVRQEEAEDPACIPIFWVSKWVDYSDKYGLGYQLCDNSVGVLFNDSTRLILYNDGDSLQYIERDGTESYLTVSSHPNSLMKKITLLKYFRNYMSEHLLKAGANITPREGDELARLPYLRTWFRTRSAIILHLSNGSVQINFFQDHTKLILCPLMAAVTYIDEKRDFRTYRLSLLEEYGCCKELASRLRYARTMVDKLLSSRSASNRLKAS
The target is the same in assay [3]. The following applies: at 1 µM.
For assay [4], the target named is T2, Dual specificity protein kinase TTK (Homo sapiens) (UniProt P33981).
T2 sequence (whole entry): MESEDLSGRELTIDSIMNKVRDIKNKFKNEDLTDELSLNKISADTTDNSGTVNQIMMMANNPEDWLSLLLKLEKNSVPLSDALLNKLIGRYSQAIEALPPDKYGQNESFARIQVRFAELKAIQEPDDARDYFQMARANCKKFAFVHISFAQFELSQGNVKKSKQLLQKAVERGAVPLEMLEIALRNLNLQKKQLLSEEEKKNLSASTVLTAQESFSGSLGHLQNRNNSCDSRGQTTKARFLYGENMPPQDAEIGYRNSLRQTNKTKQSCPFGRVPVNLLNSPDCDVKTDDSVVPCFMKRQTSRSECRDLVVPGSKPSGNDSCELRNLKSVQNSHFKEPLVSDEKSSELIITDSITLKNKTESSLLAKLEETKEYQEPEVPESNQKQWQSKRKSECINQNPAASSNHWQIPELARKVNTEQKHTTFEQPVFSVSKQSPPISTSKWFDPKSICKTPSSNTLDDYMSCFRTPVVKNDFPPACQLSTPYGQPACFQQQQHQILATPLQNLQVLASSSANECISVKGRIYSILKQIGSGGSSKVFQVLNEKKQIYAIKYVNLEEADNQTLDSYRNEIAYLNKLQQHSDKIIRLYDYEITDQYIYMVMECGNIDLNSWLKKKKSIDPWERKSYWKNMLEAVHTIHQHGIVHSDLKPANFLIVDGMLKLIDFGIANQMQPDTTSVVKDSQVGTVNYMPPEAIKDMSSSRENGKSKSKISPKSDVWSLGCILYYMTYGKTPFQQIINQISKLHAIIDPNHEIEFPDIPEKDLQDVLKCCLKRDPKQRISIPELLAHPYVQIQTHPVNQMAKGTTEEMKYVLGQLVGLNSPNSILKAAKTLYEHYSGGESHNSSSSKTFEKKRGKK
The following applies: at 0.1 µM.

Assay [5] relates to T3, Receptor-type tyrosine-protein kinase FLT3 (Homo sapiens), P36888 [D835Y].
T3 sequence (whole entry): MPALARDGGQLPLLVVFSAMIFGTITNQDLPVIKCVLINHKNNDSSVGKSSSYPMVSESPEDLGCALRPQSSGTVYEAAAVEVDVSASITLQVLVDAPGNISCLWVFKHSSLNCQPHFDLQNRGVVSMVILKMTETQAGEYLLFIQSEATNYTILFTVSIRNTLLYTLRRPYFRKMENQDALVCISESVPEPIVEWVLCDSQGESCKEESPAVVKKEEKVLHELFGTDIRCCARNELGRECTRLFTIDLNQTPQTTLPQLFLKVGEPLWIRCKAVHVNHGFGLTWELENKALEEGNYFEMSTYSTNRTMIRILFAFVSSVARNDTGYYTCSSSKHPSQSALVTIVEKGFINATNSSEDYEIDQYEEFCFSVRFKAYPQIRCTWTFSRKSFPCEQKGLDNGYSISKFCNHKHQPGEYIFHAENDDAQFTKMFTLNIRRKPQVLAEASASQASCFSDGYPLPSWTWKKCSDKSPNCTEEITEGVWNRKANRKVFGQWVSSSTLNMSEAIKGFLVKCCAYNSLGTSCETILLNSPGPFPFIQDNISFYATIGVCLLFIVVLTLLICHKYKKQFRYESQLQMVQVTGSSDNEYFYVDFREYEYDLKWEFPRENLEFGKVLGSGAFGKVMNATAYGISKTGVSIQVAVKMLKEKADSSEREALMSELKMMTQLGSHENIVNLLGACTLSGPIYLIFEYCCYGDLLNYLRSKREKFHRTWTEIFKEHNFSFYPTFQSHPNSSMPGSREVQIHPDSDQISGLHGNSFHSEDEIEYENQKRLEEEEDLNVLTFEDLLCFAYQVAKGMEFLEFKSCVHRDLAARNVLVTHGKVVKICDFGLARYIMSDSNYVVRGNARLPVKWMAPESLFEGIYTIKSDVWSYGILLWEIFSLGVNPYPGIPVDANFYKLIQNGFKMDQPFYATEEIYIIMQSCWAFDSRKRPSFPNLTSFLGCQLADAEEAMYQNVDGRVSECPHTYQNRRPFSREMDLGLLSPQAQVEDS
The conditions noted are these: at 1 µM.

Assay [6] deals with Vascular endothelial growth factor receptor 3 (Homo sapiens) (UniProt P35916). The conditions noted are these: at 0.1 µM.
Chain of Vascular endothelial growth factor receptor 3 (Homo sapiens) (P35916 whole entry): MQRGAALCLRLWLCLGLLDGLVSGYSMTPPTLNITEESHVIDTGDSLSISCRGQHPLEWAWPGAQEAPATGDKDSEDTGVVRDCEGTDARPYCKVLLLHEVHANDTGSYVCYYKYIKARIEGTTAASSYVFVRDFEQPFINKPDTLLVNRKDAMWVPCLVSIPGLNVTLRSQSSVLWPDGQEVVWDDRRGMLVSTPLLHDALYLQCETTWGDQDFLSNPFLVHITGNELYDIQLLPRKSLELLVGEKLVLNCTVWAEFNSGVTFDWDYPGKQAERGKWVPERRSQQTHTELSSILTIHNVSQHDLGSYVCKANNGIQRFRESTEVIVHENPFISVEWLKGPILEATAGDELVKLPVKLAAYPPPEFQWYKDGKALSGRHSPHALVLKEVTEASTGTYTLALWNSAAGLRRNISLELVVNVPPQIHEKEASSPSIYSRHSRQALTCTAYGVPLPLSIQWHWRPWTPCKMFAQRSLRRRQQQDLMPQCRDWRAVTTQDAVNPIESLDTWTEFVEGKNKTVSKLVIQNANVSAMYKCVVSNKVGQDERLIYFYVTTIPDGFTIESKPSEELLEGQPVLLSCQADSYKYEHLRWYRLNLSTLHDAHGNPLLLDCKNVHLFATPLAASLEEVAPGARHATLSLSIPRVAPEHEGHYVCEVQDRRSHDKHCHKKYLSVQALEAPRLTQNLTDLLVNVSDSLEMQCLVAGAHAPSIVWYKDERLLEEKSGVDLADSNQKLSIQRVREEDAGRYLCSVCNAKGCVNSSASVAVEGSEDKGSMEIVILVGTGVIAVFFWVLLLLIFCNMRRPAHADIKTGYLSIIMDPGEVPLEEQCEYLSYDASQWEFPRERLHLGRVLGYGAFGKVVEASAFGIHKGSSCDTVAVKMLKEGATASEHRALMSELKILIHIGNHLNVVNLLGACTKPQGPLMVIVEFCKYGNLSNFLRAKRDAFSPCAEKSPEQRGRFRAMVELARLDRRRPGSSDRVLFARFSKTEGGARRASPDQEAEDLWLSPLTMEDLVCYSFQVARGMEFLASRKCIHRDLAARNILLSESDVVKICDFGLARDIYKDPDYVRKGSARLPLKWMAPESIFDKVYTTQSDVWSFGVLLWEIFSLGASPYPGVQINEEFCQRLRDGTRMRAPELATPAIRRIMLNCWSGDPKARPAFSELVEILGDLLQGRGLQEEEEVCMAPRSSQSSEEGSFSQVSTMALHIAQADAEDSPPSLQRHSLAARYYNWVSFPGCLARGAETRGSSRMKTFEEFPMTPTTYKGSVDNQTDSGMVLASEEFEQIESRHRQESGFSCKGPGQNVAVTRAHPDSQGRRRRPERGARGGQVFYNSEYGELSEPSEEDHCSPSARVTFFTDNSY
The target is the same in assay [7]. The conditions noted are these: at 1 µM.
The target in assay [8] is Macrophage colony-stimulating factor 1 receptor (Homo sapiens) (UniProt P07333). The conditions noted are these: at 0.1 µM.
Chain of Macrophage colony-stimulating factor 1 receptor (Homo sapiens) (P07333 whole entry): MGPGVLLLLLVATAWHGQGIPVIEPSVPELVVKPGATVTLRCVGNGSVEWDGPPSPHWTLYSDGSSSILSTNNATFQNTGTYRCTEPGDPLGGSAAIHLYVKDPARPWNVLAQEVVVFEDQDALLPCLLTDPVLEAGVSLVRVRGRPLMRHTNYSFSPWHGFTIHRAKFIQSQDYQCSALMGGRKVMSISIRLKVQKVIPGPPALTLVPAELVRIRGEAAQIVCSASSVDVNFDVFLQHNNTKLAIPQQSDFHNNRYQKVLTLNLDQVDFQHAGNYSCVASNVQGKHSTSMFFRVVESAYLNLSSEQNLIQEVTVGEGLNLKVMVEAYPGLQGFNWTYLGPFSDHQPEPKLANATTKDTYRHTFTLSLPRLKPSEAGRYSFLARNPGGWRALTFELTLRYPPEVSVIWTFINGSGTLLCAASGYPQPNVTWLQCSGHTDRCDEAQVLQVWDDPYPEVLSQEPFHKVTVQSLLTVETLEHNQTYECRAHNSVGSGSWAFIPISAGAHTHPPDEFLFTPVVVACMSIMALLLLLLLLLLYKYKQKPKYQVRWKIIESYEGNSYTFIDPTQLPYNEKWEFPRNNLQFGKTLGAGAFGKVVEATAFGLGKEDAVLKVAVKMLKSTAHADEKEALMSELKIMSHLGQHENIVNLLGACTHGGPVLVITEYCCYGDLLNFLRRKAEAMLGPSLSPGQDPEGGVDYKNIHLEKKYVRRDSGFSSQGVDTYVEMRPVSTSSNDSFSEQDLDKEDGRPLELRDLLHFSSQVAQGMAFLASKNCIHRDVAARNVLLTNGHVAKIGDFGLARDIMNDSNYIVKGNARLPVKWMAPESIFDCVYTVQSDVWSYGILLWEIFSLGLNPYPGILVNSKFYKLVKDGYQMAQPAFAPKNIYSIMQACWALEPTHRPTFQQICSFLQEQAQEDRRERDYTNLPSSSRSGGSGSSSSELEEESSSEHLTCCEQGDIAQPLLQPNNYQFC
For assay [9] the target is unchanged. The conditions noted are these: at 1 µM.
For assay [10], the target named is Tyrosine-protein kinase Fyn (Homo sapiens) (UniProt P06241). The following applies: at 0.1 µM.
Chain of Tyrosine-protein kinase Fyn (Homo sapiens) (P06241 2-537 limits assumed): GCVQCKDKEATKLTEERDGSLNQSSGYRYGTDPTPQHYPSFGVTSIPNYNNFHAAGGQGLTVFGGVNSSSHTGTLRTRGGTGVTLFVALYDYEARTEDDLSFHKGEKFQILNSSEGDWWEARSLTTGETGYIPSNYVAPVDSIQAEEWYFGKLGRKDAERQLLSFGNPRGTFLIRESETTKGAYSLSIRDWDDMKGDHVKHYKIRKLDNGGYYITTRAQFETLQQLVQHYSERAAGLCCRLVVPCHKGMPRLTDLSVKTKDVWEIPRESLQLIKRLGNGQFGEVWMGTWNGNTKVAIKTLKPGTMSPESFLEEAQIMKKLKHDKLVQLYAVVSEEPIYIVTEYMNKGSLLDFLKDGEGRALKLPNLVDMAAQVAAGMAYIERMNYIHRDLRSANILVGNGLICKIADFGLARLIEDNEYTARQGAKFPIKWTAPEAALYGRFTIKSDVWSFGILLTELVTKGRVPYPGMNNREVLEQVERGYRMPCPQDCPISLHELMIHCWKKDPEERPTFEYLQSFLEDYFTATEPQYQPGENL

As to `FC(F)(F)CNc1nccc(-c2cnn3ncccc23)n1`, the inhibition in assay [1] is 0.64%; in assay [2], 0.06%; in assay [3], 0.65%; in assay [4], 3.92%; in [5], 6%; in assay [6], 2.05%. Also, the inhibition in assay [7] was 2.12%; in assay [8] it was -4.71%; in [9], 3.68%; in assay [10] it was 0.85%.
In the case of `COc1c(C(N)=O)cc(-c2ccc(Cl)cc2)cc1-c1ccc(S(N)(=O)=O)cc1`, the inhibition was 5.67% in [1]; 4.84% in [2]; 8.71% in [3]; 11.8% in assay [4]; 0.7% in [5]; 2.5% in assay [6]. For the same compound, the inhibition in [7] was 0.39%; in [8], 5.24%; in [9] it was 4.74%; in assay [10], 1.12%.
In the case of `Nc1nonc1-c1nc2cnccc2n1C1CC1`, the inhibition in assay [1] is 1.51% and 3.66%; in [2], 3.84% and 2.82%; in assay [3] it was 5.97% and 4.56%; in assay [4] it was 5.61% and 5.02%; in assay [5], 7.78% and 5.95%; in assay [6], 5.27% and -4.56%. Further, the inhibition in [7] was 21.9% and 17.5%; in assay [8], 3.87% and 1.25%; in [9], 10.1% and 8.4%; in assay [10], 1.35% and -1.92%.
In the case of `CS(=O)(=O)CCNCc1ccoc1-c1ccc2ncnc(Nc3ccc(OCc4ccccc4)cc3)c2c1`, the inhibition in [1] is 1.8%; in [2] it was 2.42%; in [3], 3.33%; in assay [4] it was 3.38%; in assay [5], 2.16%; in assay [6], 2.25%. The inhibition in assay [7] was 2.83%; in assay [8], -0.38%; in assay [9], 6.09%; in assay [10], 1.81%.
In the case of `COc1ccc(Nc2ncc(-c3ccccc3)o2)cc1OC`, the inhibition in assay [1] came to 9.31%; in assay [2] it was 2.85%; in assay [3], 1.53%; in assay [4], 2.17%; in assay [5], 47.1%; in [6], 5.08%. Further, the inhibition in assay [7] came out at 25.5%; in assay [8] it was 21.9%; in assay [9] it was 77.2%; in assay [10], 4.17%.
In the case of `Nc1ncnc2occ(-c3ccc(NC(=O)Nc4cc(C(F)(F)F)ccc4F)cc3)c12`, the inhibition in assay [1] was 4.68% and 3.35%; in assay [2] it was 2.14% and -0.72%; in [3], 1.27% and 0.12%; in [4] it was 1.69% and 5.46%; in assay [5], 35.4% and 26.1%; in assay [6] it was 44.8% and 23.6%. Moreover, the inhibition in assay [7] is 97.2% and 75.5%; in [8] it was 91.2% and 83.5%; in [9] it was 96.1% and 81.2%; in [10] it was 2.34% and 3.05%.
In the case of `COC(=O)Nc1nc2ccc(Oc3ccc(NC(=O)Nc4cc(C(F)(F)F)ccc4F)cc3)cc2s1`, the inhibition in assay [1] is -3.04%; in assay [2], 1.23%; in assay [3], 0.38%; in [4], 0.59%; in assay [5] it was 13.5%; in [6], 10.4%. In addition, the inhibition in assay [7] came out at 52.8%; in [8], 2.52%; in assay [9], 39.1%; in assay [10] it was 6.49%.
On to `CNC(=O)c1cncc(/C=C/c2ccccc2C)c1`, for which the inhibition in assay [1] was 3.57%; in assay [2], 4.47%; in assay [3], 3.11%; in assay [4] it was 8.61%; in assay [5] it was 2.62%; in assay [6], 6.74%. For the same compound, the inhibition in assay [7] is 3.1%; in assay [8], -0.27%; in assay [9] it was 4.09%; in [10] it was -0.42%.
As for `Cc1cc(O)cc(C)c1/C=C/c1cncc(C(=O)OC(C)(C)C)c1`, the inhibition in [1] came to 2.6%; in assay [2], 0.53%; in assay [3], 2.82%; in assay [4] it was 6.3%; in assay [5], 2.14%; in [6], 1.44%. The inhibition in assay [7] is 1.34%; in assay [8], 7.66%; in assay [9], 38.6%; in [10], 8.16%.
With `CCN1CCC(C(=O)Nc2n[nH]c3nnc(-c4cccc(F)c4F)cc23)CC1`, the inhibition in assay [1] is 3.91%; in assay [2], -0.35%; in [3] it was -0.89%; in assay [4], -0.14%; in assay [5] it was 1.33%; in [6], 1.09%. The inhibition is 0.68% in assay [7], -1.42% in assay [8], 7.94% in assay [9] and 1.4% in [10].
For the compound `COc1cc2c(cc1Nc1nc(Nc3cccc(F)c3C(N)=O)c3cc[nH]c3n1)N(C(=O)CN1CCN(C(C)C)CC1)CC2`, the inhibition in assay [1] was 6.33%; in assay [2] it was 4.96%; in [3], 25.8%; in assay [4], 11.4%; in assay [5] it was 2%; in assay [6] it was -0.29%. Besides, the inhibition was 4.32% in [7], -0.95% in assay [8], 5.37% in assay [9] and 1.51% in [10].
On to `Cc1ccc(-c2cc3c(NC(=O)C4CC4)ncnc3o2)cc1`, for which the inhibition worked out at 4.87% in [1]; 3.28% in assay [2]; 2.79% in [3]; 6.01% in [4]; 3.4% in assay [5]; 3.84% in [6]. Besides, the inhibition in assay [7] turned out to be 9.25%; in assay [8] it was 20.6%; in assay [9], 66.9%; in assay [10] it was 6.5%.
Regarding `c1ccc(-c2n[nH]cc2-c2ccnc(-c3ccc(OCCn4ccnc4)cc3)c2)nc1`, the inhibition in assay [1] worked out at 2.33%; in [2], 1.2%; in [3], 2.17%; in [4], 3.26%; in assay [5], 5.27%; in assay [6] it was 5.33%. Further, the inhibition in assay [7] is 16.4%; in assay [8], 2.61%; in assay [9], 11.8%; in [10], 2.86%.
In the case of `CS(=O)(=O)CCNCc1ccc(-c2ccc3ncnc(Nc4ccc(OCc5cccc(C(F)(F)F)c5)cc4)c3c2)o1`, the inhibition in [1] amounted to 2.96%; in [2], 5.06%; in assay [3], 6.5%; in [4], 7.15%; in assay [5], 1.14%; in assay [6], 8.65%. The inhibition turned out to be 15.4% in [7], 3.92% in assay [8], 9.05% in assay [9] and 2.75% in assay [10].
Consider `Fc1ccc(Nc2nccc(-c3c(-c4ccc(C(F)(F)F)cc4)nn4ncccc34)n2)cc1F`, for which the inhibition in assay [1] was 1.67%; in [2] it was 2.18%; in [3], 2.92%; in [4], 7.64%; in assay [5], -2.39%; in assay [6] it was 0.19%. The inhibition in [7] is -1.91%; in [8], 2.64%; in assay [9], 6.66%; in assay [10], 0.1%.
